Source: PubChem BioAssay
FXN GAA850 act = activators of GAA850 frataxin (FXN) promoter; HEK293 lucGAA850 FXN promoter luciferase reporter, 24 h; percent of 10 µM SAHA response; activation, % at 6 µM; AID 540364; 360,000 tested, 0.56% active;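 active = activation above the average of all compounds screened plus 3 SD, cutoff fixed separately per campaign, cut at about 7.5% in these data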
EWS-Fli inh = inhibitors of EWS/Fli oncoprotein transcriptional activity. 350,000 tested, 0.67% active. inhibition, % at 12.6 µM. A673 NR0B1-luciferase reporter, viability-normalised;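 active = mean inhibition of at least 50% after viability correction, with every replicate also passing that limit; inconclusive = mean reaches 50% but only one of two replicates passes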;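 also: firefly luciferase signal divided by Alamar Blue viability fluorescence both relative to DMSO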
Env fusion inh = inhibitors of HIV Env-mediated cell fusion. HeLa-JRFL Env/CEM21 cell fusion, luciferase. inhibition, % at 12.3 µM. 360,000 tested, 1.1% active. AID 651610;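 active = mean replicate inhibition score of at least 50 and every replicate individually at or above 50; inconclusive = only one of the two criteria met; inactive = mean below 50 and not all replicates reaching 50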
CFTR F508del cor = CFTR F508del correction in bronchial cells. CFBE cells, YFP halide quenching; stimulated with forskolin plus potentiator P3; % fluorescence drop versus neutral controls. AID 720511. activity (quench increase), % at 7.58 µM. 350,000 tested, 0.36% active;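 active = mean added fluorescence quench of at least 8% versus neutral control, with both replicates also reaching 8%; inconclusive = only one of the mean or replicate conditions met; inactive = mean below 8% and not both replicates reaching 8%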;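 also: cells transiently co-express mutant CFTR-F508del with the halide-sensitive YFP; corrector assay measuring rescue of mutant channel to the surface after 24 h compound exposure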
PAX8 reporter = PAX8 transcriptional activity inhibition. RMG-I TPO-luciferase reporter, SteadyGlo, 24 h. inhibition, % at 12.6 µM. 360,000 tested, 1.2% active. AID 652154;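 active = mean replicate inhibition at least 60% with every replicate also reaching 60%; inconclusive = only one of the two criteria is met; inactive = mean below 60% and not all replicates reaching 60%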;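 also: luciferase light reporting Pax8 driven TPO promoter activity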
Of the large screens only hits and unclear results are named; the others gave an inactive call; ! = not confirmed by another sample; [ ] = dose if it differs, or a comment. This is a sample that favours compounds with a hit; in the whole collection about 2.5% have one here.

COc1ccc(-c2ccc3c(c2)[C@@H]2[C@@H](CCN2C(=O)NC2CCCC2)[C@H](CO)N3C)cc1	Env fusion inh 59[16.7 µM] (no result: FXN GAA850 act)
COc1ccc(C(=O)CSc2cc(C)nc(SCC(=O)c3ccc(C)cc3)n2)cc1	none (no result: EWS-Fli inh, Env fusion inh, CFTR F508del cor, PAX8 reporter)
CSC(=Nc1ccccc1)N=C(SCc1ccccc1)N(C)C	EWS-Fli inh 56.8, PAX8 reporter 100.5
Cc1ccc2c(c1)-c1c(ssc1=S)C(C)(C)N2C(=O)c1ccco1	Env fusion inh 56.7 (no result: EWS-Fli inh, CFTR F508del cor, PAX8 reporter)
O=S(=O)(Nc1cc(Sc2cccc3cccnc23)c(O)c2ccccc12)c1ccc(F)cc1	PAX8 reporter 102.1 (no result: FXN GAA850 act, CFTR F508del cor)
COc1cc2c(cc1OC)C(=O)N1[C@H]3c4cc(C)ccc4OC[C@@H]3[C@H](c3ccccc3)[C@]1(C)C(=O)N2	EWS-Fli inh 58
C=CC(=O)N1C/C(=C/c2ccc(F)cc2)C(=O)/C(=C\c2ccc(F)cc2)C1	EWS-Fli inh 86.9, Env fusion inh 111.1, PAX8 reporter 99.7
Cc1ccc(S(=O)(=O)NC[C@H]2CC[C@@H]3[C@@H](CN3Cc3cc(-c4ccccc4)on3)O2)cc1	none (no result: FXN GAA850 act)
CC(=O)OC(C)(C)/C=C/C(=O)[C@](C)(O)C1[C@H](O)C[C@@]2(C)C3CC=C4C(C=C(O[C@@H]5O[C@H](CO)[C@@H](O)[C@H](O)[C@H]5O)C(=O)C4(C)C)[C@]3(C)C(=O)C[C@]12C (stereo partly drawn)	PAX8 reporter 102
COCCCN1C(=O)[C@@]2(Cc3ccccc31)c1ccccc1C(=O)N(Cc1ccccc1)[C@H]2c1ccc(CO)cc1	none (no result: FXN GAA850 act)
O=C(N[C@H]1CC[C@@H](CC(=O)N2CCC(Cc3ccccc3)CC2)O[C@@H]1CO)c1cnccn1	Env fusion inh inconclusive (no result: FXN GAA850 act)
C[C@H](CO)N1C[C@H](C)[C@H](CN(C)C(=O)NC2CCCCC2)OCCCC[C@H](C)Oc2ccc(NC(=O)Nc3ccc(C(F)(F)F)cc3)cc2C1=O	PAX8 reporter 93 (no result: FXN GAA850 act)
CCOc1ccc(-c2cc(C(=O)N3CCN(c4ccccn4)CC3)c3ccccc3n2)cc1	CFTR F508del cor 12 (no result: Env fusion inh, PAX8 reporter)
CCC(Sc1nc2ccsc2c(=O)n1-c1ccc(Cl)c(C)c1)C(=O)NCc1ccco1 (stereo not drawn)	Env fusion inh 65 (no result: EWS-Fli inh, CFTR F508del cor, PAX8 reporter)
COc1ccc(CCNc2ccncn2)cc1OC	none (no result: EWS-Fli inh, CFTR F508del cor, PAX8 reporter)
CN(C)C(=O)c1cccc(-c2ccc([C@H]3[C@@H](CO)N4CCCCN(C(=O)C5CCC5)C[C@@H]34)cc2)c1	none (no result: FXN GAA850 act, Env fusion inh)
OC[C@@H]1CN(Cc2ccc(F)cc2)C[C@H](n2cnc3c(NCc4ccncc4)ncnc32)O1	none
CCOc1ccc2nc(NC(=O)CN3CCC(n4nnc5cc(C(F)(F)F)ccc54)CC3)sc2c1	Env fusion inh 50 (no result: EWS-Fli inh, CFTR F508del cor)
O=C1C=CC(=O)N1CCCCCCCCCCN1C(=O)C=CC1=O	PAX8 reporter 68
Cc1ccccc1S(=O)(=O)N1[C@H](CO)[C@@H](c2ccc(C#CC3CC3)cc2)[C@@H]1C#N	PAX8 reporter 64 (no result: FXN GAA850 act, Env fusion inh)
C[C@@H]1CCCCO[C@H](CN(C)C(=O)Nc2ccc(F)cc2)[C@H](C)CN([C@H](C)CO)C(=O)c2cc(NS(=O)(=O)c3ccc(F)cc3)ccc2O1	none (no result: FXN GAA850 act)
C[C@@H]1CN([C@@H](C)CO)C(=O)c2cccc(NC(=O)C3CCCCC3)c2O[C@@H]1CN(C)Cc1ccc(C(=O)O)cc1	none (no result: FXN GAA850 act, Env fusion inh, PAX8 reporter)
C[C@@H]1CCCCO[C@@H](CN(C)Cc2ccccc2)[C@@H](C)CN([C@@H](C)CO)C(=O)c2cc(NS(=O)(=O)c3ccc(Cl)cc3)ccc2O1	PAX8 reporter 76 (no result: FXN GAA850 act)
C[C@@H]1CN([C@H](C)CO)S(=O)(=O)c2ccc(C#Cc3cccc(F)c3)cc2O[C@@H]1CN(C)C(=O)CN1CCOCC1	Env fusion inh 81!
COc1ccc(NC(=O)Nc2ccc3c(c2)C(=O)N([C@@H](C)CO)C[C@H](C)[C@@H](CN(C)C(=O)Nc2ccc(F)cc2)O3)cc1	none (no result: FXN GAA850 act)
COc1ccc2c3c([nH]c2c1)[C@H](CO)N(C(=O)Nc1cccc(F)c1)CC31CCN(S(=O)(=O)c2cccc(C)c2)CC1	PAX8 reporter 106.0 (no result: FXN GAA850 act, Env fusion inh)
O=C([C@@H]1[C@@H](CO)[C@@H]2Cn3c(cccc3=O)[C@@H]2N1Cc1ccccc1Cl)N1CCCCC1	none (no result: FXN GAA850 act, CFTR F508del cor)
C[C@H](CO)N1C[C@H](C)[C@H](CN(C)CC2CCCCC2)OCCCC[C@H](C)Oc2ccc(NC(=O)Cc3ccccc3)cc2C1=O	none (no result: FXN GAA850 act)
COC(=O)c1sccc1NC(=O)c1c(-c2ccccc2)noc1C	none (no result: EWS-Fli inh, CFTR F508del cor)
C[C@@H]1CCCCO[C@@H](CN(C)C(=O)CCCN(C)C)[C@H](C)CN([C@H](C)CO)C(=O)c2cc(NC(=O)Nc3ccc(C(F)(F)F)cc3)ccc2O1	none (no result: FXN GAA850 act)
COc1ccc(NC(=O)Nc2ccc3c(c2)C(=O)N([C@H](C)CO)C[C@H](C)[C@@H](CN(C)Cc2ccc(C(F)(F)F)cc2)OCCCC[C@H](C)O3)cc1	none (no result: FXN GAA850 act)
CC(=O)Nc1ccc(S(=O)(=O)Nc2cccc(-c3nc4cc(C)ccc4o3)c2)cc1	CFTR F508del cor 10.9
Nc1nc2ccccc2n1C(=O)c1ccccc1	EWS-Fli inh 61
O=C(c1cccc(C(=O)N2CCN(Cc3ccccc3)CC2)c1)N1CCN(Cc2ccccc2)CC1	none (no result: EWS-Fli inh, Env fusion inh, CFTR F508del cor, PAX8 reporter)
C[C@@H]1CN([C@@H](C)CO)C(=O)c2cc(N(C)C)ccc2O[C@@H]1CN(C)Cc1ccc(C(=O)Nc2ccccc2N)cc1	EWS-Fli inh 82.0 (no result: FXN GAA850 act)
